# Source: ChEMBL document CHEMBL2218924, “A broad activity screen in support of a chemogenomic map for kinase signalling research and drug discovery” (Biochem J, 2013)
# Assays:
# [1] = target: T1, Serine/threonine-protein kinase 3 (Homo sapiens) (UniProt Q13188); settings: at 1 µM
# T1 sequence (whole entry): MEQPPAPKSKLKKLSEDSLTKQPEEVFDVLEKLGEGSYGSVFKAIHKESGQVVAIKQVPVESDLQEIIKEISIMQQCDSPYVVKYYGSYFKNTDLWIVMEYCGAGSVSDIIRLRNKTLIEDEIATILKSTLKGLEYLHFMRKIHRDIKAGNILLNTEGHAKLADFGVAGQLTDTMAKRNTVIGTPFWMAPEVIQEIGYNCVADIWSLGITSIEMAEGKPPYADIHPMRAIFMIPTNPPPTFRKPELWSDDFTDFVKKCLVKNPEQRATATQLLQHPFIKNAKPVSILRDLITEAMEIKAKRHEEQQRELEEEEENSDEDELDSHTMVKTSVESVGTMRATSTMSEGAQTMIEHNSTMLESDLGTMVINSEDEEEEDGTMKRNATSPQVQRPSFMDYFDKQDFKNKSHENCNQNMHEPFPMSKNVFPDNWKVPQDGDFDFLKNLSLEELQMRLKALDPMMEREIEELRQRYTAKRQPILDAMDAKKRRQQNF
# [2] = target: T1, Serine/threonine-protein kinase 3 (Homo sapiens); settings: at 10 µM
# [3] = target: Serine/threonine-protein kinase 24 (Homo sapiens) (UniProt Q9Y6E0); settings: at 1 µM
# Serine/threonine-protein kinase 24 (Homo sapiens), sequence (Q9Y6E0 whole entry, looked up): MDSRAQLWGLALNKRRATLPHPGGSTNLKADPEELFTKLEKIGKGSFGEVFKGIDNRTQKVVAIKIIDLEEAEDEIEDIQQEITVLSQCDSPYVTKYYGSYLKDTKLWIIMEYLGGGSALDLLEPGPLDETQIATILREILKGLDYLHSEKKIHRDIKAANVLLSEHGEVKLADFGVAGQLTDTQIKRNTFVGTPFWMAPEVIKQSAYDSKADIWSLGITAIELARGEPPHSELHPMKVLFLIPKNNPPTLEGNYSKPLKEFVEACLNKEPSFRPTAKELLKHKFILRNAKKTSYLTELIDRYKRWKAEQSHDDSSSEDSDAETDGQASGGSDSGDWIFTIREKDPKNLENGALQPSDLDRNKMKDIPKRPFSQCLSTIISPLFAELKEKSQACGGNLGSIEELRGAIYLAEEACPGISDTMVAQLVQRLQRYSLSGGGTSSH
# [4] = target: Serine/threonine-protein kinase 24 (Homo sapiens) (UniProt Q9Y6E0); settings: at 10 µM
# [5] = target: T2, Tyrosine-protein kinase Mer (Homo sapiens) (UniProt Q12866); settings: at 1 µM
# T2 sequence (whole entry): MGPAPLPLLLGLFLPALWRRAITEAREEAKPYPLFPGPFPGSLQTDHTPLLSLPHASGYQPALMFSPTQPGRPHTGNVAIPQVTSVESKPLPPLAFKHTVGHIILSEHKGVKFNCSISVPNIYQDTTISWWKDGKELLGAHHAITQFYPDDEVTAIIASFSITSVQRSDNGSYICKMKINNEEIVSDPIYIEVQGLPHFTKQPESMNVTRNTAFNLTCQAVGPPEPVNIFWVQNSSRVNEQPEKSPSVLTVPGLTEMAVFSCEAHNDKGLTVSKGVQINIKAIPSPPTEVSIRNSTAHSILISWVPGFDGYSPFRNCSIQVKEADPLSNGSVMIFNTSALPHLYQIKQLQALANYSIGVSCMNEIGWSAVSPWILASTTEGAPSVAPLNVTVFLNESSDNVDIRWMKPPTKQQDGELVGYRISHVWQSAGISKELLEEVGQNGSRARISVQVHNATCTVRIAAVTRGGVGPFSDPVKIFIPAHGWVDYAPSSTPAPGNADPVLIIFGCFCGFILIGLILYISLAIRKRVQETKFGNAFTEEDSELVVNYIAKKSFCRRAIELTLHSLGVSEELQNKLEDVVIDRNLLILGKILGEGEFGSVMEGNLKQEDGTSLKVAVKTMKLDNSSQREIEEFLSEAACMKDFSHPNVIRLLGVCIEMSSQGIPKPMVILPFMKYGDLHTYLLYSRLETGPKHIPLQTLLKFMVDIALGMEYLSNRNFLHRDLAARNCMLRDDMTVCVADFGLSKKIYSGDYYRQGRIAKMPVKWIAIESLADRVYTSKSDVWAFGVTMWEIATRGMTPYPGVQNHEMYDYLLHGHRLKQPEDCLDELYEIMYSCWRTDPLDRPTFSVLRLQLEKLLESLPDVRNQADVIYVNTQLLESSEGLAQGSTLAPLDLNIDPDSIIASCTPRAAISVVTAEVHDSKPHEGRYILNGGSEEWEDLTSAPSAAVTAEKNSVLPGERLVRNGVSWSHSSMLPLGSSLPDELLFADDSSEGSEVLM
# [6] = target: T2, Tyrosine-protein kinase Mer (Homo sapiens); settings: at 10 µM
# [7] = target: Hepatocyte growth factor receptor (Homo sapiens) (UniProt P08581); settings: at 1 µM
# Hepatocyte growth factor receptor (Homo sapiens), sequence (P08581 whole entry): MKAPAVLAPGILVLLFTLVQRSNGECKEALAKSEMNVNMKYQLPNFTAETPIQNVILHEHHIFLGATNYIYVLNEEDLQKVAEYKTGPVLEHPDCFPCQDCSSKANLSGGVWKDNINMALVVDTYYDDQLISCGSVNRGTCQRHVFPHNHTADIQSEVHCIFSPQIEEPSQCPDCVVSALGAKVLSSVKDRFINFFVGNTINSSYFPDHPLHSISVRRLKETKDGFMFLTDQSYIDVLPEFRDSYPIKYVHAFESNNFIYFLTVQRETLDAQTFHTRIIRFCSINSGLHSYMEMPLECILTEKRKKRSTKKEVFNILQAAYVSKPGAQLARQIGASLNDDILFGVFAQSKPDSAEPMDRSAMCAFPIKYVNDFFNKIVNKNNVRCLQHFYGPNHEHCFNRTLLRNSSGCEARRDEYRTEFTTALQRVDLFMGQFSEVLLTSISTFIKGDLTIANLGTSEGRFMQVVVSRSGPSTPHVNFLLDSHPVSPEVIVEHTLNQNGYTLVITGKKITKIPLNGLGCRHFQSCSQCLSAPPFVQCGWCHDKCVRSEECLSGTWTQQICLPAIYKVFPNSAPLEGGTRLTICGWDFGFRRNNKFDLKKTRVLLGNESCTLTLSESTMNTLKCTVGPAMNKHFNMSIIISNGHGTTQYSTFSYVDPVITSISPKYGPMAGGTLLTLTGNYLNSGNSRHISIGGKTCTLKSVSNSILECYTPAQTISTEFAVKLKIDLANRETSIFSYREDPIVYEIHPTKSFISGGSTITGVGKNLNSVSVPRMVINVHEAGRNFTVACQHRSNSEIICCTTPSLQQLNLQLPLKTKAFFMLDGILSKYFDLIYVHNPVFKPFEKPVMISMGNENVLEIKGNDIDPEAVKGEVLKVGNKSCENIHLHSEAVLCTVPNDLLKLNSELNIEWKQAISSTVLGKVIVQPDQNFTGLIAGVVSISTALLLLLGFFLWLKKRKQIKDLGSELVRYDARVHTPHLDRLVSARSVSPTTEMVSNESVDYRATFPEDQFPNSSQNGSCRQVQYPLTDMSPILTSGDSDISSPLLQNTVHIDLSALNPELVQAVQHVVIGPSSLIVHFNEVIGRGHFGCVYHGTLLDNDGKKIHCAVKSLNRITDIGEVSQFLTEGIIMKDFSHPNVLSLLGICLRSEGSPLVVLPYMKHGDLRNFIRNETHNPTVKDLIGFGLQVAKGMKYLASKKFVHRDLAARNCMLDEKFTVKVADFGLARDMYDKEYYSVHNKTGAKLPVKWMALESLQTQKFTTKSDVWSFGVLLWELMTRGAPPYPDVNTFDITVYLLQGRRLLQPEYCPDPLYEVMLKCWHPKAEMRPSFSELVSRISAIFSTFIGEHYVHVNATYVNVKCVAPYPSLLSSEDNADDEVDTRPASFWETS
# [8] = target: Hepatocyte growth factor receptor (Homo sapiens) (UniProt P08581); settings: at 10 µM
# [9] = target: MAP kinase-interacting serine/threonine-protein kinase 2 (Homo sapiens) (UniProt Q9HBH9); settings: at 1 µM
# MAP kinase-interacting serine/threonine-protein kinase 2 (Homo sapiens), sequence (Q9HBH9 whole entry, looked up): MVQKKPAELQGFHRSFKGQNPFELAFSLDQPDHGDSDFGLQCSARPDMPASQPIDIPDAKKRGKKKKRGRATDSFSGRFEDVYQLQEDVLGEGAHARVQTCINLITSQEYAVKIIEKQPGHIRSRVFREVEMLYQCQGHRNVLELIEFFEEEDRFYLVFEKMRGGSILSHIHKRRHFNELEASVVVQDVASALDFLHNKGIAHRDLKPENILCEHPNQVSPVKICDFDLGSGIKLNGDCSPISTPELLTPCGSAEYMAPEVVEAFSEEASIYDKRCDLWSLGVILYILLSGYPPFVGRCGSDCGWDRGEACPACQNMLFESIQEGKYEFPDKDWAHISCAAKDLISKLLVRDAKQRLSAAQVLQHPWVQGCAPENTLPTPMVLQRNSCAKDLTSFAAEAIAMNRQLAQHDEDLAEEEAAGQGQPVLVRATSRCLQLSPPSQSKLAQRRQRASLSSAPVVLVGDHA
# [10] = target: MAP kinase-interacting serine/threonine-protein kinase 2 (Homo sapiens) (UniProt Q9HBH9); settings: at 10 µM
# [11] = target: T3, Muscle, skeletal receptor tyrosine-protein kinase (Homo sapiens) (UniProt O15146); settings: at 1 µM
# T3 sequence (whole entry): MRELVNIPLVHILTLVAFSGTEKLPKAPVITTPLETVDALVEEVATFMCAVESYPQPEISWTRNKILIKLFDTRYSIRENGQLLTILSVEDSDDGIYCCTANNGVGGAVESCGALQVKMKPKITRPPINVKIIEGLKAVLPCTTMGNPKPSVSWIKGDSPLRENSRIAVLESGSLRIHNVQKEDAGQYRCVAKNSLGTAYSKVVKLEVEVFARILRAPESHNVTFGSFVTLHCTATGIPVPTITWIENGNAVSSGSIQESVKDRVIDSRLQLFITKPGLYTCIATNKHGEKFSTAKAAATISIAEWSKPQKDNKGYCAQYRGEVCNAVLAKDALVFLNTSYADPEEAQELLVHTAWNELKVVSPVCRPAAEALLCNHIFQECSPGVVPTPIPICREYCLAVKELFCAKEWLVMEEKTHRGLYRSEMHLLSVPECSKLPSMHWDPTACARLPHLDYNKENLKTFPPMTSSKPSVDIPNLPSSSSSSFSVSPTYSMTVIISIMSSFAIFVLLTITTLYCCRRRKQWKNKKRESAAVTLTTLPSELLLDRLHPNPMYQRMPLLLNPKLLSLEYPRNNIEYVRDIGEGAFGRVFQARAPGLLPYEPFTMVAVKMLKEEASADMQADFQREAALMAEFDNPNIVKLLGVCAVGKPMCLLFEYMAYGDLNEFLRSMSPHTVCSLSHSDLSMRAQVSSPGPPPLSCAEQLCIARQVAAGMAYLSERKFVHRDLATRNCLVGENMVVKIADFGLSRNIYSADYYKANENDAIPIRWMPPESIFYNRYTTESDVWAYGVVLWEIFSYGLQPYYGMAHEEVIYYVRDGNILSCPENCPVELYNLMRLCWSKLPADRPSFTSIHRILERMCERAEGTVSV
# [12] = target: T3, Muscle, skeletal receptor tyrosine-protein kinase (Homo sapiens); settings: at 10 µM
# [13] = target: T4, Serine/threonine-protein kinase Nek11 (Homo sapiens) (UniProt Q8NG66); settings: at 1 µM
# T4 sequence (whole entry): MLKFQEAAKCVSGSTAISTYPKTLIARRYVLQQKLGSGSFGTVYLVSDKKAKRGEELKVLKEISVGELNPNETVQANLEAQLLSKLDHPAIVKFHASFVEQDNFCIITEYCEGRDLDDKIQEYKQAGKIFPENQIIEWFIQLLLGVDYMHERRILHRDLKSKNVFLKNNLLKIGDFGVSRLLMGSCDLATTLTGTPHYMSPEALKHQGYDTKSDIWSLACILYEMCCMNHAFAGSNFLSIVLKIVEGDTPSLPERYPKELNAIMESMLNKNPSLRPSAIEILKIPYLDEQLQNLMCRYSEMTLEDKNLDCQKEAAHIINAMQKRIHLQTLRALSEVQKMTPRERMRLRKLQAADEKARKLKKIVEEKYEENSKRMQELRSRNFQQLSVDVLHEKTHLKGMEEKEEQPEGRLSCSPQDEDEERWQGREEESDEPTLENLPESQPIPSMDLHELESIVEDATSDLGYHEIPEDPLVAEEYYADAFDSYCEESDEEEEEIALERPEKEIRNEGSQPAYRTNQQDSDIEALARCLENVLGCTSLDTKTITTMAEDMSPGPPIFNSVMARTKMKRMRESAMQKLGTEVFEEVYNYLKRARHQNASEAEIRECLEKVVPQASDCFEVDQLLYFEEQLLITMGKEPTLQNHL
# [14] = target: T4, Serine/threonine-protein kinase Nek11 (Homo sapiens); settings: at 10 µM
# [15] = target: T5, Serine/threonine-protein kinase Nek2 (Homo sapiens) (UniProt P51955); settings: at 1 µM
# T5 sequence (whole entry): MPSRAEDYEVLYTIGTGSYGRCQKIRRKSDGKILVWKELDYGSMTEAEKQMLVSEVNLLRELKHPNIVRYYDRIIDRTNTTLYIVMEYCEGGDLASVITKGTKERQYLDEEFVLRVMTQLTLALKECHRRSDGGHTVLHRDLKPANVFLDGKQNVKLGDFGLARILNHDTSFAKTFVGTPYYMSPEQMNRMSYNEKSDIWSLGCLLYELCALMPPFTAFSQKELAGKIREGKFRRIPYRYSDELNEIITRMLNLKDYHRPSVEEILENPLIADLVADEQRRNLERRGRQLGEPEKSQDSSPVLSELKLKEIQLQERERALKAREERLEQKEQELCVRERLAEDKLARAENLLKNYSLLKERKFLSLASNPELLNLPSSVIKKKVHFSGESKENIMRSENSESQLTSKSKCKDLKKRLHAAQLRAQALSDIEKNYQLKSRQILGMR
# [16] = target: T5, Serine/threonine-protein kinase Nek2 (Homo sapiens); settings: at 10 µM
# [17] = target: T6, Serine/threonine-protein kinase Nek3 (Homo sapiens) (UniProt P51956); settings: at 1 µM
# T6 sequence (whole entry): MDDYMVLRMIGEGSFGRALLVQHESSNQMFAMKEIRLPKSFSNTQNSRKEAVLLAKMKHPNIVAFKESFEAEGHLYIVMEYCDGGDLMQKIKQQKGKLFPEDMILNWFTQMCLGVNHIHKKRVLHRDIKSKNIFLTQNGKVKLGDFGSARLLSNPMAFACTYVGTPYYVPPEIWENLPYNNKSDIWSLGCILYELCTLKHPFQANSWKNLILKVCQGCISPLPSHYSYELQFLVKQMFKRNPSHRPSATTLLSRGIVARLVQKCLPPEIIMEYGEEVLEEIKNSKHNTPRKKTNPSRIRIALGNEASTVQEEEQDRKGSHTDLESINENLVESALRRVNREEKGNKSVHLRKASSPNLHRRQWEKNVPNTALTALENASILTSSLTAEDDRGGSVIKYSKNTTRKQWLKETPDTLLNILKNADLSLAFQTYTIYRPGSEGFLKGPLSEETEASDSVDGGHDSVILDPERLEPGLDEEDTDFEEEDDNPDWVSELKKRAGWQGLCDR
# [18] = target: T6, Serine/threonine-protein kinase Nek3 (Homo sapiens); settings: at 10 µM
# [19] = target: Serine/threonine-protein kinase tousled-like 2 (Homo sapiens) (UniProt Q86UE8); settings: at 1 µM
# Serine/threonine-protein kinase tousled-like 2 (Homo sapiens), sequence (Q86UE8 whole entry, looked up): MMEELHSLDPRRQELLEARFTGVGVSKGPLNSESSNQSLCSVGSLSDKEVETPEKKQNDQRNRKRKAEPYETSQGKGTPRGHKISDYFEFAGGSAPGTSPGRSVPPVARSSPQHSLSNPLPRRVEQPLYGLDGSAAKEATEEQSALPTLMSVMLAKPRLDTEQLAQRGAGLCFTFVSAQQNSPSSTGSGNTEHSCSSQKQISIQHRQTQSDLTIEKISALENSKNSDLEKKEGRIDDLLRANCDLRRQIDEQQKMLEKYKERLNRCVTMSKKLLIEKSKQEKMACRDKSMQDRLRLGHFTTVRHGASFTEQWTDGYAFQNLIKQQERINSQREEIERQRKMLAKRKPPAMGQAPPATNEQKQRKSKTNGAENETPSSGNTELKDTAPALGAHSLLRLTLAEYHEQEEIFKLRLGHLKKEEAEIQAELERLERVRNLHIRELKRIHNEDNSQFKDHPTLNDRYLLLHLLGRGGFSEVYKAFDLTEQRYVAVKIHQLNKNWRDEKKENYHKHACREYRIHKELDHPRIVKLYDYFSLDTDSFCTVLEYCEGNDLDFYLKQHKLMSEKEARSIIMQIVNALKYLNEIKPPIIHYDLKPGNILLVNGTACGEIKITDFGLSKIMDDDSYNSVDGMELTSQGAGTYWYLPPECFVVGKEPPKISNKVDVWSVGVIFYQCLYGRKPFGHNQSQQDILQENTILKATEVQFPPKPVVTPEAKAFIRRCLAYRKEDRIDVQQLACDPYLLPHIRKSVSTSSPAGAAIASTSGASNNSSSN
# [20] = target: Serine/threonine-protein kinase tousled-like 2 (Homo sapiens) (UniProt Q86UE8); settings: at 10 µM
Structure (SMILES),residual activity [1] [%],residual activity [2] [%],residual activity [3] [%],residual activity [4] [%],residual activity [5] [%],residual activity [6] [%],residual activity [7] [%],residual activity [8] [%],residual activity [9] [%],residual activity [10] [%],residual activity [11] [%],residual activity [12] [%],residual activity [13] [%],residual activity [14] [%],residual activity [15] [%],residual activity [16] [%],residual activity [17] [%],residual activity [18] [%],residual activity [19] [%],residual activity [20] [%]
Cc1nc(-c2ccccc2)c(-c2ccncc2)o1,102,96,101,100,99,88,128,94,106,77,113,94,81,85,103,102,102,114,106,103
COc1cc2ncnc(N3CCN(C(=O)Nc4ccc(Oc5ccccc5)cc4)CC3)c2cc1OC,98,86,98,117,97,60,114,–,92,64,71,49,110,115,81,82,110,87,88,88
O=C1c2ccccc2-[n+]2ccc3c([nH]c4ccccc43)c21,101,100,71,70,95,97,112,86,55,42,85,88,48,44,90,87,88,90,80,83
Nc1n[nH]c2nnc(-c3c(-c4ccccc4)nn4ccccc34)cc12,79,91,–,15,86,57,78,88,96,101,–,86,107,97,91,86,83,87,89,82
Cn1cc(/C=C2\C(=O)Nc3ccc(S(N)(=O)=O)cc32)c2ccccc21,27,6,69,63,22,16,84,–,80,72,69,28,83,90,79,26,72,19,87,43
CN(C)CCCn1cc(C2=C(c3c[nH]c4ccccc34)C(=O)NC2=O)c2ccccc21,73,17,27,7,60,11,–,58,–,–,134,74,72,59,–,105,–,90,21,2
COc1cc2ncnc(Nc3ccc(O)c(Br)c3)c2cc1OC,97,70,54,43,69,16,86,72,10,6,77,63,50,64,73,83,106,81,86,76
N#CC(C#N)=C(N)/C(C#N)=C/c1ccc(O)cc1,–,–,71,67,–,–,–,138,–,50,–,82,75,97,91,100,–,–,100,95
COc1cc2ncc(-c3ccccc3)nc2cc1OC,–,100,65,71,–,62,92,68,–,–,–,–,87,–,94,100,125,85,–,–
COc1cc2ncnc(Nc3ccc(Oc4ccccc4)cc3)c2cc1OC,96,80,111,124,53,38,–,–,52,16,71,73,100,105,92,96,106,97,106,98
Cc1cccc(-c2[nH]c(C(C)(C)C)nc2-c2ccc3c(c2)OCO3)n1,–,94,79,72,107,97,–,–,–,–,98,87,80,107,88,95,–,–,96,95
CC(=O)c1ccc(N2CCOCC2)cc1O,–,–,70,71,–,–,–,–,105,96,105,81,–,–,84,104,–,77,103,95
Cc1cc(Nc2nc(-c3ccccc3)nc3ccccc23)n[nH]1,55,11,59,10,19,1,94,65,–,61,21,4,66,50,–,66,76,78,62,17
CCN(CC)C(=O)c1ccc(Nc2nc(OCC3CCCCC3)c3nc[nH]c3n2)cc1,66,7,63,16,15,0,45,9,–,44,32,4,67,41,68,11,47,18,–,–
Cc1cncc2cccc(S(=O)(=O)N3CCCN(C(=O)CN)C[C@H]3C)c12,–,–,61,71,79,21,84,123,–,72,90,67,88,86,78,92,–,–,–,82
N#Cc1cnc2cnc(NCc3cccnc3)cc2c1Nc1ccc(F)c(Cl)c1,42,4,27,15,–,–,–,–,98,79,93,60,88,79,–,–,37,46,73,47
